Bioassay records as filed in PubChem BioAssay.
HP1b binding inh: HTS for Inhibitors of HP1-beta Chromodomain Interactions with Methylated Histone Tails; AlphaScreen HP1-beta / biotin-H3K9me3 peptide binding; 390,000 compounds, 0.56% hits; Chromobox protein homolog 1 (Homo sapiens), P83916; Potency, µM (doses to about 114 µM), for the others: top-dose activity change, negative = inhibition, actives largely listed as inhibitors; note: nearly all actives have a fitted effect of over 70% in size
Target sequence (P83916 whole entry, looked up): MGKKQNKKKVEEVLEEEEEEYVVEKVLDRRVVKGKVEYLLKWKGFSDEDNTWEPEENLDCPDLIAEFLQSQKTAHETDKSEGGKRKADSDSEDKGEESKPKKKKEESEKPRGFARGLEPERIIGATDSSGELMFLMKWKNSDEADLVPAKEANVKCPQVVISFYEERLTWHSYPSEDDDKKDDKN
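Compound inhibition of the preformed complex between 50 nM HP1-beta and 50 nM biotinylated H3K9me3 peptide was read by AlphaScreen. Buffer was PBS pH 7.4 with 0.01% Tween-20. Incubations ran 30 min at room temperature, with 10 ug/mL donor/acceptor beads.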
G9a block: qHTS Assay for Inhibitors of Histone Lysine Methyltransferase G9a; AID 504332, 2011; Potency, µM (highest dose often 102 µM), for inactives: at the highest dose activity, negative = inhibition, actives largely listed as inhibitors; 350,000 compounds, 8.8% hits; Histone-lysine N-methyltransferase EHMT2 (Homo sapiens), Q96KQ7; G9a H3K9 monomethylation, AlphaScreen, 2 h; note: % is set by controls: 0 for no effect and ±100 for the full control effect; nearly all actives have a fitted effect of over 75% in size
Target sequence (Q96KQ7 913-1193 limits assumed): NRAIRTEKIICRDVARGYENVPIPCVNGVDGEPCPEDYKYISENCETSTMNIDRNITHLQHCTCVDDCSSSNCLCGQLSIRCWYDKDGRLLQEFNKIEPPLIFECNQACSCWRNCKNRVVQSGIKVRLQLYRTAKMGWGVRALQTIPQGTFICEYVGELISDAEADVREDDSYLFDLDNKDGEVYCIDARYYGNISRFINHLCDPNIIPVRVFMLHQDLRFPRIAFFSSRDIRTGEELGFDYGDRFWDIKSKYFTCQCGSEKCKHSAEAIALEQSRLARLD
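Compounds were preincubated with 20 nM G9a for 15 min, after which biotinylated H3K9 peptide (500 nM) and SAM (20 uM) started a 2 h room-temperature reaction. Monomethylated product was quantified by antibody-based AlphaScreen chemiluminescence.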
BAZ2B block: qHTS Assay for Inhibitors of BAZ2B. Potency, µM (top dose mostly 114 µM), without a hit: at the highest dose activity change, negative = inhibition, most hits filed as inhibitors. Bromodomain adjacent to zinc finger domain protein 2B (Homo sapiens), Q9UIF8. AID 504333, 2011. AlphaScreen BAZ2B-H3K14Ac peptide displacement. 360,000 compounds, 4.4% hits; note: % is set by controls: 0 for no effect and ±100 for the full control effect; nearly all actives have a fitted effect of over 60% in size
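AlphaScreen displacement: compounds (up to 110uM) incubated 30 min at room temperature with a preformed 50 nM BAZ2B/50 nM biotinylated H3K14Ac peptide complex in PBS pH 7.4 with Tween-20. Donor and acceptor beads at 10 ug/mL final added, 20 min light-protected before reading.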
PLK1 PBD inh: qHTS for Inhibitors of PLK1-PDB (polo-like kinase 1 - polo-box domain): Primary Screen; Serine/threonine-protein kinase PLK1 (Homo sapiens), P53350; Plk1 PBD binding of FITC phosphopeptide, fluorescence polarization; Potency, µM, for the others: max response, negative = inhibition, most hits filed as inhibitors; 360,000 compounds, 2.8% hits; AID 720504, 2013; note: series mostly up to about 57 µM; % is set by controls: 0 for no effect and ±100 for the full control effect; nearly all actives have a fitted effect of over 65% in size
Sfp PPTase inh: qHTS Assay for Inhibitors of Bacillus subtilis Sfp phosphopantetheinyl transferase (PPTase); Potency, µM, inactives show largest response in the series, negative = inhibition, actives largely listed as inhibitors; 310,000 compounds, 3.5% hits; Biochemical Sfp PPTase activity, qHTS; 4'-phosphopantetheinyl transferase ffp (Bacillus subtilis), Q9F4F7; AID 1490, 2009;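 note: the enzyme is Sfp with the accession as filed and its product quenches rhodamine fluorescence; 0% = enzyme reaction without inhibitor and -100% = no enzyme wells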
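Compounds were incubated with enzyme (final 15 nM) for 15 min at room temperature before substrate addition started the reaction. Fluorescence at 525 nm excitation, 598 nm emission was recorded immediately and after 30 minutes.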
JMJD2A Tudor: qHTS Assay for Inhibitors of JMJD2A-Tudor Domain; Lysine-specific demethylase 4A (Homo sapiens), O75164; AlphaScreen JMJD2A-Tudor / H3K4me3 peptide binding; Potency, µM (doses to about 114 µM), for the others: at the top dose activity change, negative = inhibition, actives largely listed as inhibitors; 390,000 compounds, 4.4% hits; AID 504339, 2011; note: % is set by controls: 0 for no effect and ±100 for the full control effect; nearly all actives have a fitted effect of over 50% in size
Starred values were filed as active, the others as inactive; ? = inconclusive; · = no result given; [ ] = another dose, or the depositor's remark. Only some compounds are listed: those with a hit (about 12% of all), similar ones and a draw of the others. Calls come from the whole dose curve; as a rule, active = well fitted curve in the direction sought with a large enough effect; inconclusive = small, poorly fitted or top-dose-only effect, or another doubt; inactive = no such curve, though single readings can be large; an effect the other way counts as inactive or inconclusive. Potency is the fitted concentration of half-maximal effect.

SMILES	HP1b binding inh	G9a block	BAZ2B block	PLK1 PBD inh	Sfp PPTase inh	JMJD2A Tudor
COc1cccc(N=c2oc3ccccc3cc2-c2nc3ccccc3[nH]2)c1	7%	-4%[12.7 µM]	-33%	-15%	-15%	32µM*
O=C(N/N=C/c1cc2c(cc1Cl)OCO2)c1cc(-c2ccccc2)n[nH]1	11%	11%	-12%	-3%	15%	-18%
CCOC(=O)c1[nH]c(C)c(C(=O)NCc2ccccc2Cl)c1C	43%	-12%[59 µM]	-14%	·	·	-15%
O=c1[nH]c(-c2ccccc2)c(-c2ccccc2)nc1[N+](=O)[O-]	3%	50µM*	0%	-3%	-21%	-14%
COc1ccc([N+](=O)[O-])cc1NC(=S)NC(C)=O	21%	29%[12.7 µM]	-9%	27µM*	14%	?
Cc1oc(C(C)(C)C)cc1C(=O)Nc1ccc(N2CCOCC2)cc1	-10%	45µM*	-25%	0%	0%	-17%
O=C(/C=C/c1ccccc1)c1ccc(O)cc1O	·	-24%[2.33 µM]	·	·	-13%	·
O=C(c1cccc(F)c1)N1CCN(Cc2ccco2)CC1	-14%	32µM*	50µM*	-4%	-7%	7.9µM*
S=c1[nH]nc(-c2ccncc2)n1/N=C/C(Cl)=C\c1ccccc1	-7%	·	50µM*	6.7µM*	?	18µM*
Cn1cc([N+](=O)[O-])c(C(=O)Nc2cc(Oc3ccccc3)cc([N+](=O)[O-])c2)n1	7%	-22%[59 µM]	?	-15%	-9%	-18%
Cc1ccc(NN2C(=O)C=C(c3ccccc3)C2=O)cc1	-33%	10µM*	-31%	8.4µM*	11µM*	-32%
COc1cc(NC(=O)C2CC(c3ccccc3O)=NO2)cc(OC)c1OC (stereo unspecified)	·	·	·	-6%	·	·
Cc1cc(C)c(NC(=O)C(C)n2nnc3sc(-c4ccccc4)cc3c2=O)c(C)c1 (stereo unspecified)	33%	10µM*	?	·	·	?
O=C1C[C@@H](O)[C@@H](O)[C@@H]2[C@H]3C(=O)N(c4ccc(F)cc4F)C(=O)[C@@H]3CC[C@H]12	·	·	·	·	5%	·
CC(=O)c1ccc(NC(=O)CCCCCn2nnc3ccccc3c2=O)cc1	33%	13%	6%	2%	-6%	13%
COc1cc(C)ccc1OCCOCCOc1ccccc1[N+](=O)[O-]	28%	-4%[59 µM]	3%	-8%	-1%	-11%
CCC/C(=N\NC(=O)c1ccccc1C)c1ccccc1	67%	9%[59 µM]	3%	-16%	27%	-13%[57.1 µM]
NC(=O)CSc1nnc(COc2ccccc2)n1C1CCCCC1	25%	-4%[12.7 µM]	6%	-1%	-14%	-4%
Cc1ccc(C2c3c(-c4cc(C)ccc4O)n[nH]c3C(=O)N2Cc2ccco2)cc1 (stereo unspecified)	0%	28µM*	22µM*	·	·	?
Cc1cc(NC(=S)N(Cc2ccc(Cl)cc2)Cc2ccc(C(=O)O)cc2)ccc1Cl	4%	?	?	30µM*	-6%	-24%
COc1cc2c(cc1OC)C(c1ccc(-c3ccc(Cl)cc3Cl)o1)=NCC2	5%	?	?	1%	28µM*	-33%
Cc1cccc(N(C(=O)c2snc(C(N)=O)c2N)C(C(=O)NCC2CCCO2)c2ccc(N(C)C)cc2)c1 (stereo unspecified)	-6%	0%	-29%	-6%	2%	-14%
COc1cc(C)c(/C=C/C(C)=C/C=C/C(C)=C/C(=O)O)c(C)c1C	10%	?	·	30µM*	-13%	56µM*
O=C(NC(=O)c1ccc(Cl)cc1)Nc1ccc(-c2cnco2)cc1	·	6%	-1%	·	5%	·
